Drawing on ChEMBL document CHEMBL4513216, “Probing the Open Global Health Chemical Diversity Library for Multistage-Active Starting Points for Next-Generation Antimalarials” (ACS Infect Dis, 2020), this text covers INHIBITION for 49 molecules.

About 2,700 (4%) of roughly 68,000 compounds showed an effect of 50% or more. Only a selection was taken, and strong results are over-represented in it overall.

The assay relates to Plasmodium berghei. The assay is described as follows: Screen against P. berghei liver stage (PbLuc), transformed with Luciferase, at 2uM. The format is functional, HepG2. As to conditions: tested at 2 uM.
For `CN1CC2(CCN(C(=O)c3ccc(=O)n(C)c3)CC2)CC1=O`, the INHIBITION is recorded as 53.13%. Regarding `CCNC(=O)N1CCc2ccc(NC(=O)NCCOCC)cc21`, the INHIBITION was 10.1%. Turning to `Cn1nc2c(cc1=O)CN(c1ncnc3ccsc13)CC2`, the INHIBITION was -37.96%. With `O=C1[C@H]2CN(Cc3ccncc3)C[C@H]2CN1c1cncnc1`, the INHIBITION worked out at 54.41%.

For the molecule `CC(=O)c1c(C)nn(S(=O)(=O)c2ccc(F)cc2)c1C`, the INHIBITION was 16.13%.

As to `COc1ccc(CNC(=O)NC2CCN(CC3CCCC3)CC2)cn1`, the INHIBITION is -17.01%. With `Cc1cc(NC(=O)CNC2CCCN(c3cccnn3)C2)on1` (centres undefined), the INHIBITION is listed as -3.06%. Take `CNC(=O)Cc1ccc(NC(=O)NCc2nc(C)sc2C)cc1`: the INHIBITION amounted to 45.82%.

On to `CCC[C@@H]1CN(Cc2c[nH]c(CC3CCCC3)n2)C[C@H]1C(=O)O`, for which the INHIBITION was 5.93%. For `Cc1cc(C(=O)N2C[C@@H]3C(CN(C)CCCn4cccn4)[C@@H]3C2)c(C)o1` (some centres undefined), the INHIBITION is given as -6.53%. Under `COc1ccccc1CN(C)C(=O)CN1CC(n2nc(C)cc2C)C1` stands 18.15%; under `Cc1ccc(C(=O)CCC(=O)N2CCC(c3nncn3C)CC2)cc1`, 54.85%; under `Cc1nc[nH]c1CN(Cc1ccccc1F)C1CC(C)(C)NC(C)(C)C1`, 39.26%.

Regarding `O=C([C@H]1C[C@H]2OCC[C@H]2N(Cc2ccoc2)C1)N1CCCCO1`, the INHIBITION was 21.77%. Consider `CC(Cc1c(F)cccc1F)NC(=O)CSCC(N)=O` (centres undefined), for which the INHIBITION is listed as 14.19%. In the case of `CCc1nnc2n1CCN(C(=O)c1ccc(C(F)(F)F)nc1C)C2`, the INHIBITION is given as -41.59%. For `CN(C)C(=O)CN1CCOCC2(CCN(CC3CCOCC3)CC2)C1`, the INHIBITION is recorded as 12.68%. For the molecule `O=C(Cc1ccc(F)cc1)NCCNCc1cccc(O)c1`, the INHIBITION is recorded as -49.9%. As for `O=C(C[C@@H]1COC[C@H]2CN(Cc3ccc(F)cc3)C[C@@H]12)N1CCOCC1`, the INHIBITION was found to be 20.74%.

Turning to `CCNC(=O)N1CCc2ccc(NC(=O)C(C)c3ccsc3)cc21` (centres undefined), the INHIBITION is reported as -44.17%.

With `CN(C)C(=O)COC1COC2(CCN(c3cnccn3)CC2)C1` (centres undefined), the INHIBITION is on record as -16.53%. Turning to `Cc1oc(NC(=O)C(C)N2CCN(C(C)(C)CO)CC2)c(C#N)c1C` (centres undefined), the INHIBITION turned out to be 10.1%.

With `Cc1ccc(C)c(CC(=O)NC2CCS(=O)(=O)CC2)c1`, the INHIBITION is 29.13%. Under `OCC1CCCN1c1cc(NCCc2ccccn2)ncn1` (centres undefined) stands -13.49%; under `Cn1c(C2CC2)nc2c1CCN(CCOc1ccc(C#N)cc1)C2`, 55.52%. Turning to `COc1ccc(OC)c(CN2CCN(Cc3cscn3)CC2)c1`, the INHIBITION turned out to be 1.3%.

Turning to `COc1ccc(C2(C(=O)N3CC(c4cccnc4)C3)CC2(C)C)cc1` (centres undefined), the INHIBITION turned out to be 60.13%. Turning to `CCNC(=O)NC1CCN(c2ccc(S(=O)(=O)CC)cc2)CC1`, the INHIBITION is recorded as -6.38%. For the molecule `N#Cc1cccc(N2CCCC3(CCC(=O)N(C4CCCC4)C3)C2)n1` (centres undefined), the INHIBITION is recorded as -11.07%. `Cc1cc(C)c(CNC(=O)NCc2ccc3c(c2)CCC3)c(=O)[nH]1`: the INHIBITION was found to be -7.02%. For `Cc1ncsc1CCC(=O)NC1CCN(Cc2cccs2)CC1`, the INHIBITION was 26.93%. As for `Cc1noc(C)c1CNC(=O)C(C)Oc1ccccc1F` (centres undefined), the INHIBITION was -23.17%. Under `Cc1ccc(CN2CC[C@H]3CO[C@H](CN(C)C)[C@H]3C2)o1` stands -5.44%; under `Cc1nccn1C1CCCN(C(=O)c2ccc3c(c2)COC3)C1` (centres undefined), 23.92%. `O=C(CCc1ccccc1)NCC1CCN(Cc2ccsc2)CC1`: the INHIBITION is 13.22%. Regarding `Nc1nc(NCCO)cc(N2CCc3c([nH]c4ccccc34)C2)n1`, the INHIBITION was determined as -14.75%. As to `Cc1nn(-c2ccccc2)c(C)c1CC(=O)NC1CC(=O)N(C)C1` (centres undefined), the INHIBITION was determined as 59.03%. In the case of `COc1ccc(C(=O)N2CCOCC2c2ccc(C)o2)cc1` (centres undefined), the INHIBITION amounted to 39.93%.

In the case of `Cc1cnn(CCNCc2ccc(OCc3ccncc3)cc2)c1`, the INHIBITION came to 40.88%.

Consider `CN(C)CC(=O)N1CCC2(CC1)COCCN(Cc1ccncc1)C2`, for which the INHIBITION was found to be 32.66%. Turning to `CCCc1noc(C(C)S(=O)(=O)Cc2nc(C3CC3)no2)n1` (centres undefined), the INHIBITION came to -7.66%.

For the molecule `Cc1noc(CNC2CCCN(Cc3noc(C4CC4)n3)C2)n1` (centres undefined), the INHIBITION is reported as 10.53%. To `O[C@H]1Cc2ccccc2[C@H]1Nc1ncccc1C(F)(F)F` belongs -12.95%. Under `CC(C)c1n[nH]c(C2CN(C(=O)CCc3cscn3)CCO2)n1` (centres undefined) stands 53.33%; under `CCNc1ncc(CN2C[C@H](C3CC3)[C@@H](N)C2)cn1`, -35.18%; under `Cc1nc2c(c(N(C)CC3Cc4ccccc4CN3C)n1)CCNCC2` (centres undefined), 57.75%. On to `Cc1cccc(C2(CNC(=O)c3ccnc(N(C)C)c3)CCOCC2)c1`, for which the INHIBITION was -3.96%.

For the molecule `CCn1cc(CN2CCN(CC(O)c3cc(C)ccc3C)CC2)c(C)n1` (centres undefined), the INHIBITION was -2.2%.

Take `CC(C)Nc1cc(N2CCC(n3cc(C4CCCC4)nn3)CC2)ncn1`: the INHIBITION was -1.21%.
